# Several values for one entry are separate records, joined by “and”; a condition that tells them apart may be missing. Identical values can stand only once. Hit rate of the full screen: of about 5,500 compounds, about 2,000 (36%) were called active. Roughly 18% stayed inconclusive and do not appear here. The list shows a part of the results. A number with no mark means an inactive call. Rule as the data show it: active = normalized growth mostly below about 0.91 (no sharp cut-off); inconclusive = no clear call, values can overlap the other calls; inactive = mostly above about 0.92.
# Assay: chemical genetic growth profiling, strain panel (AID 1159580);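 also: tested at 20 µM; growth read once vehicle control cultures reached saturation at 30 °C; 1 = growth at the plate median or of vehicle wells; lower values mean less growth of the strain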
# Settings: S. cerevisiae deletion strains, growth OD
structure (smiles),measurement,setting,value
O=c1[nH]c2ccccc2n1C1CCN(CCCC(c2ccc(F)cc2)c2ccc(F)cc2)CC1,normalized growth,"locus YAL013W, strain DEP1, active compounds read low",1.01 and 0.995
same,normalized growth,"locus YAL021C, strain ccr4, active compounds read low",0.839 (active)
same,normalized growth,"locus YAL026C, strain drs2, active compounds read low",0.948
same,normalized growth,"locus YAL030W, strain snc1, active compounds read low",0.963
same,normalized growth,"locus YAL040C, strain CLN3, active compounds read low",1.03
same,normalized growth,"locus YBL061C, strain skt5, active compounds read low",0.967
same,normalized growth,"locus YBR009C, strain hhf1, active compounds read low",0.875 (active)
same,normalized growth,"locus YBR021W, strain FUR4, active compounds read low",0.969
same,normalized growth,"locus YBR023C, strain chs3, active compounds read low",0.918
same,normalized growth,"locus YBR171W, strain sec66, active compounds read low",1.03
same,normalized growth,"locus YBR229C, strain ROT2, active compounds read low",0.948
same,normalized growth,"locus YBR231C, strain swc5, active compounds read low",0.92
same,normalized growth,"locus YBR279W, strain paf1, active compounds read low",0.953
same,normalized growth,"locus YCL011C, strain gbp2, active compounds read low",0.93
same,normalized growth,"locus YCL016C, strain dcc1, active compounds read low",0.95
same,normalized growth,"locus YCL029C, strain bik1, active compounds read low",0.986
same,normalized growth,"locus YCL061C, strain MRC1 (second series), active compounds read low",1.01
same,normalized growth,"locus YCL061C, strain MRC1, active compounds read low",0.95
same,normalized growth,"locus YCL069W, strain vba3, active compounds read low",1
same,normalized growth,"locus YCR088W, strain abp1, active compounds read low",1
same,normalized growth,"locus YDL005C, strain med2, active compounds read low",1.01
same,normalized growth,"locus YDL035C, strain GPR1, active compounds read low",0.968
same,normalized growth,"locus YDL040C, strain nat1, active compounds read low",1.01
same,normalized growth,"locus YDL074C, strain BRE1, active compounds read low",0.904
same,normalized growth,"locus YDL101C, strain DUN1, active compounds read low",0.978
same,normalized growth,"locus YDL134C, strain PPH21, active compounds read low",0.972
same,normalized growth,"locus YDL185W, strain tfp1, active compounds read low",0.997
same,normalized growth,"locus YDL192W, strain arf1, active compounds read low",1
same,normalized growth,"locus YDR001C, strain nth1, active compounds read low",1.02
same,normalized growth,"locus YDR069C, strain doa4, active compounds read low",0.854 (active)
same,normalized growth,"locus YDR101C, strain arx1, active compounds read low",1
same,normalized growth,"locus YDR137W, strain rgp1, active compounds read low",1.26 [resistant] (active)
same,normalized growth,"locus YDR150W, strain NUM1, active compounds read low",0.973
same,normalized growth,"locus YDR159W, strain sac3, active compounds read low",0.92
same,normalized growth,"locus YDR162C, strain NBP2, active compounds read low",0.975
same,normalized growth,"locus YDR195W, strain ref2",1.05
same,normalized growth,"locus YDR297W, strain sur2, active compounds read low",0.959
same,normalized growth,"locus YDR318W, strain mcm21, active compounds read low",0.975
same,normalized growth,"locus YDR334W, strain swr1, active compounds read low",1.01
same,normalized growth,"locus YDR335W, strain msn5, active compounds read low",0.959
same,normalized growth,"locus YDR363W, strain ESC2, active compounds read low",0.989
same,normalized growth,"locus YDR388W, active compounds read low",0.838 (active)
same,normalized growth,"locus YDR392W, strain spt3, active compounds read low",0.646 (active)
same,normalized growth,"locus YDR502C, strain sam2, active compounds read low",0.986
same,normalized growth,"locus YEL003W, strain gim4, active compounds read low",0.944
same,normalized growth,"locus YEL037C, strain rad23, active compounds read low",0.936
same,normalized growth,"locus YEL061C, strain CIN8 (second series), active compounds read low",1.01
same,normalized growth,"locus YEL061C, strain CIN8, active compounds read low",0.989
same,normalized growth,"locus YER015W, strain faa2, active compounds read low",0.953
same,normalized growth,"locus YER016W, strain bim1, active compounds read low",0.961
same,normalized growth,"locus YER110C, active compounds read low",0.993
same,normalized growth,"locus YER111C, strain swi4, active compounds read low",1.02
same,normalized growth,"locus YER155C, strain BEM2 (second series), active compounds read low",0.707 (active)
same,normalized growth,"locus YER155C, strain BEM2, active compounds read low",1.02
same,normalized growth,"locus YER167W, strain BCK2, active compounds read low",0.99
same,normalized growth,"locus YFR010W, strain ubp6, active compounds read low",0.878 (active)
same,normalized growth,"locus YGL078C, strain dbp3, active compounds read low",0.994
same,normalized growth,"locus YGL086W, strain mad1, active compounds read low",0.986
same,normalized growth,"locus YGL167C, strain pmr1, active compounds read low",1.01
same,normalized growth,"locus YGL173C, strain kem1, active compounds read low",0.936
same,normalized growth,"locus YGL227W, strain vid30, active compounds read low",1.03
same,normalized growth,"locus YGL240W, strain doc1, active compounds read low",0.916
same,normalized growth,"locus YGL248W, strain PDE1, active compounds read low",0.979
same,normalized growth,"locus YGL253W, strain hxk2, active compounds read low",0.938
same,normalized growth,"locus YGR078C, strain PAC10, active compounds read low",0.967
same,normalized growth,"locus YGR135W, strain pre9, active compounds read low",0.926
same,normalized growth,"locus YGR229C, strain SMI1, active compounds read low",0.949
same,normalized growth,"locus YGR252W, strain gcn5, active compounds read low",0.782
same,normalized growth,"locus YHR013C, strain ard1, active compounds read low",1.02
same,normalized growth,"locus YHR027C, strain rpn1, active compounds read low",0.927
same,normalized growth,"locus YHR030C, strain SLT2, active compounds read low",0.995 and 0.973
same,normalized growth,"locus YHR079C, strain IRE1 (second series), active compounds read low",0.994
same,normalized growth,"locus YHR079C, strain IRE1, active compounds read low",0.942
same,normalized growth,"locus YHR094C, strain hxt1, active compounds read low",0.995
same,normalized growth,"locus YHR129C, strain ARP1, active compounds read low",0.987
same,normalized growth,"locus YHR142W, strain chs7, active compounds read low",0.915
same,normalized growth,"locus YHR200W, strain rpn10, active compounds read low",0.988
same,normalized growth,"locus YIL066C, strain RNR3, active compounds read low",0.968
same,normalized growth,"locus YIL073C, strain SPO22, active compounds read low",1.72 [resistant] (active)
same,normalized growth,"locus YIL125W, strain kgd1, active compounds read low",0.995
same,normalized growth,"locus YIR030C, strain dcg1, active compounds read low",1
same,normalized growth,"locus YJL092W, strain hpr5, active compounds read low",0.936
same,normalized growth,"locus YJL095W, strain BCK1 (second series), active compounds read low",0.973
same,normalized growth,"locus YJL095W, strain BCK1, active compounds read low",1.01 and 0.96
same,normalized growth,"locus YJL115W, strain asf1, active compounds read low",1.02
same,normalized growth,"locus YJL129C, strain trk1, active compounds read low",0.885
same,normalized growth,"locus YJL134W, strain LCB3, active compounds read low",0.993
same,normalized growth,"locus YJL154C, strain vps35, active compounds read low",1.01
same,normalized growth,"locus YJL164C, strain tpk1, active compounds read low",0.937
same,normalized growth,"locus YJL166W, strain qcr8, active compounds read low",0.947
same,normalized growth,"locus YJL168C, strain set2, active compounds read low",0.997
same,normalized growth,"locus YJL187C, strain SWE1 (second series), active compounds read low",0.97
same,normalized growth,"locus YJR043C, strain POL32, active compounds read low",0.996
same,normalized growth,"locus YJR066W, strain TOR1, active compounds read low",0.93

# Reference: PubChem BioAssay AID1159580 (chemical genetic matrix, 2015)
